{
  "source": "PubChem BioAssay AID1745848",
  "about": "(National Center for Advancing Translational Sciences (NCATS), 2022)",
  "note": "In all, about 2,100 compounds went through this assay and about 940 (45%) were called active. Inconclusive results (about 48%) are left out. Calls come from the whole dose curve; as a rule, active = well fitted inhibition curve with a large enough effect; inconclusive = small, poorly fitted or top-dose-only effect; inactive = no such curve, though single readings can be large or run the other way. So high a share suggests a set chosen from earlier hits. Some of the results follow. Potency is the fitted concentration of half-maximal effect.",
  "data": [
    {"experiment": "Confirmatory qHTS for Inhibitors of ATXN expression; note: nearly all actives have a fitted effect of over 65% in size", "settings": "ATXN2-luciferase reporter cells, luminescence, 24 h; series mostly up to 11.5 µM", "method_in_brief": "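Cells carrying ATXN2-luciferase reporter exposed 24 h at 37 C to compound. Viability then read by CellTiter-Fluor (25 uM GF-AFC, 30 min), followed by SteadyGlo luminescence; medium-only wells set 100% inhibition.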", "values": [
      {"smiles": "COc1ccc(/C=N/NC(=O)c2nc(-c3ccccc3)n(-c3ccccc3)n2)c(O)c1", "Potency": "3.98 µM (active)"},
      {"smiles": "Cc1nc2ccccc2c(=O)n1/N=C/c1c(O)ccc2oc3c(c12)CCCC3", "Potency": "15.8 µM (active)"},
      {"smiles": "CCOc1ccccc1N1CCN(c2ncnc3scc(-c4ccc(OC)cc4)c23)CC1", "Potency": "28.2 µM (active)"},
      {"smiles": "CCC(=O)NC(c1ccc(Cl)cc1Cl)c1ccc2cccnc2c1O", "note": "(centres undefined)", "Potency": "1.26 µM (active)"},
      {"smiles": "CCn1cc(C(=O)NCc2cccc(F)c2)c(=O)c2cc(F)c(N3CCN(C(=O)c4ccco4)CC3)cc21", "Potency": "15.8 µM (active)"},
      {"smiles": "CCC(=O)NC(C)c1cc(Cl)c2cccnc2c1O", "note": "(centres undefined)", "Potency": "1.78 µM (active)"},
      {"smiles": "CCCCC(=O)NC(c1ccccc1OC)c1ccc2cccnc2c1O", "note": "(centres undefined)", "Potency": "2 µM (active)"},
      {"smiles": "Cc1sc2ncnc(NCC(O)c3ccc([N+](=O)[O-])cc3)c2c1C", "note": "(centres undefined)", "Potency": "3.16 µM (active)"},
      {"smiles": "OC(c1cc(F)cc(Cl)c1)c1ncc(-c2cccc(C(F)(F)F)c2)[nH]1", "note": "(centres undefined)", "Potency": "3.16 µM (active)"},
      {"smiles": "CN(C)S(=O)(=O)c1ccc(-c2csc(N/N=C/c3ccco3)n2)cc1", "Potency": "2.82 µM (active)"},
      {"smiles": "O=S(=O)(c1ccc2nc(COc3ccc(Cl)cc3Cl)[nH]c2c1)N1CCOCC1", "Potency": "inactive"},
      {"smiles": "COc1ccc(C2CC(c3ccccc3Cl)=NN2c2ccc(S(N)(=O)=O)cc2)cc1", "note": "(centres undefined)", "Potency": "inactive"},
      {"smiles": "CCN1CCN(c2ccc(S(=O)(=O)N3CCCCC3)cc2NC(=O)c2ccc([N+](=O)[O-])s2)CC1", "Potency": "3.16 µM (active)"},
      {"smiles": "CCOC(=O)c1ccc(NC(=O)c2nc[nH]c2C(=O)N[C@H](C)c2ccccc2)cc1", "Potency": "inactive"},
      {"smiles": "O=C(N/N=C/c1ccccc1O)C1SCCCS1", "Potency": "14.1 µM (active)"},
      {"smiles": "COc1cc(OC)cc(-c2cc3nc(C)c(CCC(=O)NCc4ccccc4)c(C)n3n2)c1", "Potency": "4.47 µM (active)"},
      {"smiles": "CCCC(=O)NC(c1ccc(Cl)cc1)c1ccc2cccnc2c1O", "note": "(centres undefined)", "Potency": "1.58 µM (active)"},
      {"smiles": "Cc1cccc(NC2=Nc3ccccc3N3C2=Nc2c(c(C)nn2-c2ccccc2)C3c2ccc(O)c(O)c2)c1", "note": "(centres undefined)", "Potency": "3.55 µM (active)"},
      {"smiles": "Nc1nc(N)c2cc(Sc3ccc4ccccc4c3)ccc2n1", "Potency": "28.2 µM (active)"},
      {"smiles": "CC1(C)Cc2ccccc2C(NNC(=O)c2ccccn2)=N1", "Potency": "15.8 µM (active)"},
      {"smiles": "CCN(CC)CCNC(=O)C1CCN(S(=O)(=O)c2c(C)noc2/C=C/c2ccccc2F)CC1", "Potency": "3.16 µM (active)"},
      {"smiles": "COc1ccc(N2CCN(C(=O)c3cc4c(C)nc5ccccc5c4o3)CC2)cc1", "Potency": "25.1 µM (active)"},
      {"smiles": "COc1ccccc1NCC(=O)N/N=C/c1c(O)ccc2ccccc12", "Potency": "3.16 µM (active)"},
      {"smiles": "COCCCNCCCOc1ccc(Cl)cc1C(C)(C)C", "Potency": "15.8 µM (active)"},
      {"smiles": "COc1cccc(/C=N/Nc2ncnc3c2ncn3Cc2ccccc2)c1O", "Potency": "0.708 µM (active)"},
      {"smiles": "CCOC(=O)c1c(NC(=O)COC(=O)c2ccccc2NC)sc(C(=O)N(C)C)c1C", "Potency": "inactive"},
      {"smiles": "Oc1c(CN2CCN(c3ccccc3)CC2)cc(Br)c2cccnc12", "Potency": "1.26 µM (active)"},
      {"smiles": "COc1ccc(C(=O)NCC(=O)N/N=C/c2ccc([N+](=O)[O-])s2)cc1OC", "Potency": "10 µM (active)"},
      {"smiles": "Cc1cc(C)c2nc(N3CCCC(C(=O)N4CCN(c5ncccn5)CC4)C3)sc2c1", "note": "(centres undefined)", "Potency": "3.16 µM (active)"},
      {"smiles": "Nc1ccc(Oc2ccccc2-c2ccccc2)cc1", "Potency": "2 µM (active)"},
      {"smiles": "Cc1ccc(CN2CCSc3ccc(C(=O)NC4CCN(Cc5ccccc5)CC4)cc32)cc1", "Potency": "3.16 µM (active)"},
      {"smiles": "O=C(N/N=C/c1ccc([N+](=O)[O-])o1)c1ccc2c(c1)OCO2", "Potency": "14.1 µM (active)"},
      {"smiles": "OC[C@@H]1[C@@H](c2ccc(F)cc2)C(c2ccccc2)=NN1c1ccccc1", "Potency": "inactive"},
      {"smiles": "COc1cc(NC(=O)c2cccc3c(-c4cccnc4)coc23)cc(OC)c1OC", "Potency": "3.55 µM (active)"},
      {"smiles": "CN(C(=O)c1cnc(N2CCN(c3ncccn3)CC2)c2ccccc12)c1ccc(Cl)cc1", "Potency": "28.2 µM (active)"},
      {"smiles": "CC(C)(C)c1ccc(Oc2ccc(N)cn2)cc1", "Potency": "3.16 µM (active)"},
      {"smiles": "Cc1ccc(Nc2c(-c3ccccn3)nc3cccc(C)n23)cc1", "Potency": "3.16 µM (active)"},
      {"smiles": "CC(Nc1ccccc1CO)C(=O)Nc1cccc(Cl)c1Cl", "note": "(centres undefined)", "Potency": "2.24 µM (active)"},
      {"smiles": "CCn1c2ccccc2c2cc(/C=N/NC(=O)c3ccncc3)ccc21", "Potency": "1.41 µM (active)"},
      {"smiles": "NS(=O)(=O)c1ccc(N2N=C(c3ccccc3)CC2c2ccc(F)cc2)cc1", "note": "(centres undefined)", "Potency": "inactive"},
      {"smiles": "O=c1c2c(-c3ccccc3)csc2nc2c3ccccc3c(NCCN3CCOCC3)nn12", "Potency": "3.16 µM (active)"},
      {"smiles": "CCc1nc2ccccc2c(C(=O)OCC(=O)Nc2cccc(S(=O)(=O)NC3=NCCCCC3)c2)c1C", "Potency": "17.8 µM (active)"},
      {"smiles": "CC[n+]1ccccc1/C=C1\\Sc2ccc(C)cc2N1C", "Potency": "8.91 µM (active)"},
      {"smiles": "Cc1cc(C)n(-c2ccc(C(=O)N3CCN(S(=O)(=O)c4cccc(Br)c4)CC3)cc2)n1", "Potency": "inactive"},
      {"smiles": "COc1ccc(C(NC(C)=O)c2cc(Cl)c3cccnc3c2O)cc1", "note": "(centres undefined)", "Potency": "1.78 µM (active)"},
      {"smiles": "Cc1cc(NC(c2cccnc2)c2ccc3cccnc3c2O)no1", "note": "(centres undefined)", "Potency": "2.82 µM (active)"},
      {"smiles": "Cc1n(Cc2ccccc2)c2ccccc2[n+]1Cc1ccccc1", "Potency": "inactive"},
      {"smiles": "CCCCC(=O)OCC(=O)C1(O)Cc2c(O)c3c(c(O)c2C(OC2CC(NC(=O)C(F)(F)F)C(O)C(C)O2)C1)C(=O)c1c(OC)cccc1C3=O", "note": "(centres undefined)", "Potency": "2.51 µM (active)"},
      {"smiles": "CCc1ccc(NC(=O)COc2ccc(/C=C(/C#N)c3nc4ccccc4[nH]3)cc2OC)cc1", "Potency": "3.55 µM (active)"},
      {"smiles": "Oc1ccc(Cl)c2cccnc12", "Potency": "28.2 µM (active)"},
      {"smiles": "N#C/C(=C\\c1cccc([N+](=O)[O-])c1)C(=O)NCc1ccc(Cl)cc1", "Potency": "3.16 µM (active)"},
      {"smiles": "Cc1sc2nc(CN3CCCC3)nc(N3CCC(C(N)=O)CC3)c2c1C", "Potency": "inactive"},
      {"smiles": "N#Cc1c(NCCN)nc(-c2ccco2)c2c1CCCC2", "Potency": "25.1 µM (active)"},
      {"smiles": "CCOC(=O)c1c(NC(=O)CSc2nnnn2-c2ccccc2)sc2c1CC(C)(C)NC2(C)C", "Potency": "3.55 µM (active)"},
      {"smiles": "O=C(CSc1n[nH]c(-c2ccccn2)n1)Nc1ccc(Cl)cc1", "Potency": "1.26 µM (active)"},
      {"smiles": "COc1ccc(C(=O)C=CNNC(=O)c2ccc(Cl)cc2)cc1", "Potency": "14.1 µM (active)"},
      {"smiles": "CC(=O)NC(c1cc(Cl)c2cccnc2c1O)C(C)C", "note": "(centres undefined)", "Potency": "0.794 µM (active)"},
      {"smiles": "Cc1ccc(/C=C2\\SC(=S)N(CCCC(=O)Nc3nccs3)C2=O)cc1", "Potency": "7.08 µM (active)"},
      {"smiles": "CCn1c2ccccc2c2cc(C3C(C#N)=C(N)Oc4n[nH]c(COC)c43)ccc21", "note": "(centres undefined)", "Potency": "2.82 µM (active)"}
    ]}
  ]
}
